Results published in the supplement of paper PMC10981050.
Where “and” joins values, the source holds several entries; their conditions need not be identical. Equal entries are not always repeated. Structures can show the parent of a compound that is named as a salt.

Tests used:
Assay in all cases: cell viability relative to vehicle control; higher = less cytotoxic
Details in all cases: 10 µM
K562 = system: K562
Summary of the method: (§1)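 Mutant clones made by CRISPR editing and their isogenic wild-type counterparts, from four leukaemia lines, were exposed to a single 10 µM dose of each library compound for 48 h. The supernatant was then removed and CellTiter-Glo luminescence was read. Viability was reported as percent of the on-plate vehicle control.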

MARIMO = system: MARIMO
Summary of the method: as §1

MOLM14 = system: MOLM14
Summary of the method: as §1

OCI-AML2 = system: OCI-AML2
Summary of the method: as §1

| SMILES | cell viability (K562; SRSF2 genotype: SRSF2 P95H/wt) | cell viability (K562; SRSF2 genotype: SRSF2 wt/wt) | cell viability (MARIMO; SRSF2 genotype: SRSF2 P95H/wt) | cell viability (MARIMO; SRSF2 genotype: SRSF2 wt/wt) | cell viability (MOLM14; SRSF2 genotype: SRSF2 P95H/wt) | cell viability (MOLM14; SRSF2 genotype: SRSF2 wt/wt) | cell viability (OCI-AML2; SRSF2 genotype: P95H/wt) | cell viability (OCI-AML2; SRSF2 genotype: wt/wt) |
| --- | --- | --- | --- | --- | --- | --- | --- | --- |
| CC(C)NCC(O)COc1ccc(COCCOC(C)C)cc1 (stereo not given) [Bisoprolol fumarate] | 94.1% and 90.5% | 89.9% | 93.2% | 94.5% | 83.8% | 91.5% | 93.6% | 99.8% |
| COc1c(C)c2c(c(O)c1C/C=C(\C)CCC(=O)OCCN1CCOCC1)C(=O)OC2 [Mycophenolate mofetil (CellCept)] | 50.6% and 48.7% | 45.1% | 45.4% | 43.6% | 9.99% | 2.92% | 13.5% | 12.2% |
| O=C(O)COCCN1CCN(C(c2ccccc2)c2ccc(Cl)cc2)CC1 (stereo not given) [Cetirizine Dihydrochloride] | 94.7% and 100% | 98.7% | 95% | 93.1% | 94.2% | 100% | 103% | 101% |
| CCCc1nn(C)c2c(=O)[nH]c(-c3cc(S(=O)(=O)N4CCN(C)CC4)ccc3OCC)nc12 [Sildenafil Mesylate] | 103% and 96.9% | 103% | 99% | 108% | 107% | 103% | 110% | 105% |
| OC[C@H]1O[C@@](CO)(OC[C@@]2(OC[C@@]3(O[C@H]4O[C@H](CO)[C@@H](O)[C@H](O)[C@H]4O)O[C@H](CO)[C@@H](O)[C@@H]3O)O[C@H](CO)[C@@H](O)[C@@H]2O)[C@@H](O)[C@@H]1O [Nystose] | 106% and 101% | 111% | 100% | 101% | 106% | 100% | 106% | 102% |
| C[C@@H](O)[C@H]1C(=O)N2C(C(=O)O)=C(S[C@@H]3CN[C@H](CNS(N)(=O)=O)C3)[C@H](C)[C@H]12 [Doripenem] | 98.4% and 92.9% | 97.5% | 93.2% | 102% | 99.7% | 98.3% | 89.2% | 99% |
| O=C1NS(=O)(=O)c2ccccc21 [Saccharin] | 99% and 89.3% | 93.9% | 90.5% | 101% | 97.9% | 96.6% | 89.5% | 103% |
| C[C@H](NC(=O)/C(C#N)=C/c1cccc(Br)n1)c1ccccc1 | 25.6% and 17.4% | 20.6% | 11.2% | 7.31% | 2.5% | 0.75% | 10.2% | 7.71% |
| CN(C)CCC(c1ccc(Br)cc1)c1ccccn1 (stereo not given) [Brompheniramine hydrogen maleate] | 95.3% and 97.4% | 91.3% | 86.2% | 90.7% | 101% | 98.8% | 112% | 109% |
| Cc1c[nH]c(C=C2C(=O)Nc3ccccc32)c1CCC(=O)O | 91.9% and 93.8% | 91.2% | 95.2% | 92.2% | 32.7% | 28% | 54.2% | 58.1% |
| CNc1ncc2cc(-c3cc(NC(=O)NCCC(C)(C)C)c(F)cc3C)c(C)nc2n1 | 14.9% and 29.3% | 22% | 36.9% | 34.9% | 27.2% | 23.9% | 31.7% | 34.6% |
| Cc1ccc2c(=O)c3cccc(CC(=O)O)c3oc2c1C [DMXAA (Vadimezan)] | 90% and 87.7% | 90.5% | 89.9% | 102% | 85.4% | 87.8% | 88.9% | 93.1% |
| CNC(=O)c1c(F)cccc1Nc1nc(Nc2cc3c(cc2OC)CCN3C(=O)CN(C)C)nc2[nH]ccc12 | 6.79% and 7.34% | 5.25% | 46.2% | 38.8% | 0.66% | 0.35% | 0.91% | 1.46% |
| COc1cc2c(cc1OC)-c1cc3ccc4c(c3c[n+]1CC2)OCO4 [Epiberberine] | 84.1% and 89.4% | 85.8% | 98.2% | 98.2% | 94.8% | 86.9% | 86.4% | 89.3% |
| Cc1nc2n(c(=O)c1CCN1CCC(c3noc4cc(F)ccc34)CC1)CCCC2 [Risperidone (Risperdal)] | 93.6% and 101% | 93.5% | 94% | 99.2% | 100% | 98.2% | 98.8% | 99% |
| O=C(Oc1cccc(F)c1OC(=O)c1cccc(O)c1)c1cccc(O)c1 | 92.4% and 99.5% | 94.9% | 68.8% | 88.4% | 78.4% | 80.3% | 92.6% | 82.4% |
| COc1ccc2cc1Oc1ccc(cc1)C[C@H]1c3cc(c(OC)cc3CCN1C)Oc1c(O)c(OC)cc3c1[C@H](C2)N(C)CC3 [(+)-Fangchinoline] | 4.1% and 4.98% | 3.92% | 12.2% | 1.33% | 0.71% | 0.57% | 0.52% | 0.71% |
| O=C(O)CC1CC(c2ccccc2)=NO1 (stereo not given) | 108% and 104% | 103% | 97% | 110% | 97.4% | 99.7% | 89.5% | 95.5% |
| CC1(C)CC[C@]2(C(=O)O)[C@H](O)C[C@]3(C)C(=CC[C@@H]4[C@@]5(C)CC[C@H](O)[C@@](C)(C=O)[C@@H]5CC[C@]43C)[C@@H]2C1 [Quillaic acid] | 96.1% and 95.3% | 82.9% | 95% | 104% | 84.6% | 91.7% | 98.9% | 96.8% |
| O=c1cc(-c2ccc(O)cc2)oc2c([C@@H]3OC[C@H](O)[C@H](O)[C@H]3O)c(O)c([C@@H]3O[C@H](CO)[C@@H](O)[C@H](O)[C@H]3O)c(O)c12 [Schaftoside] | 113% and 106% | 113% | 108% | 107% | 112% | 105% | 106% | 105% |
